From PubChem BioAssay AID2108 (National Center for Advancing Translational Sciences (NCATS), 2009)
Inconclusive results are not listed. Calls of active or inactive are those of the source. The call rests on the fitted dose curve; in most records, active means well fitted curve in the direction sought with a large enough effect; inconclusive means small, poorly fitted or top-dose-only effect, or effect the other way, or another doubt; inactive means no such curve, though single readings can be large or run the other way.

biological target: Alpha-galactosidase A (Homo sapiens) (UniProt P06280); experiment: Confirmation of Inhibitors of Human alpha-Galactosidase Using Spleen Homogenate; details: alpha-galactosidase enzyme activity; series mostly up to 56.2 µM; activity change: at the top concentration; further: 0% is about no effect
Method in brief: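 Human spleen homogenate (1 ug) with 1 mM 4-methylumbelliferyl-alpha-D-galactopyranoside in citrate-phosphate pH 5.0, 0.01% Tween-20, 37C 40 min; compounds 0.5 nM–58 uM final. Stopped at pH 10, fluorescence Ex 365/Em 440; AC50 from Hill fits.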

Alpha-galactosidase A (Homo sapiens), sequence (P06280 32-429 limits assumed): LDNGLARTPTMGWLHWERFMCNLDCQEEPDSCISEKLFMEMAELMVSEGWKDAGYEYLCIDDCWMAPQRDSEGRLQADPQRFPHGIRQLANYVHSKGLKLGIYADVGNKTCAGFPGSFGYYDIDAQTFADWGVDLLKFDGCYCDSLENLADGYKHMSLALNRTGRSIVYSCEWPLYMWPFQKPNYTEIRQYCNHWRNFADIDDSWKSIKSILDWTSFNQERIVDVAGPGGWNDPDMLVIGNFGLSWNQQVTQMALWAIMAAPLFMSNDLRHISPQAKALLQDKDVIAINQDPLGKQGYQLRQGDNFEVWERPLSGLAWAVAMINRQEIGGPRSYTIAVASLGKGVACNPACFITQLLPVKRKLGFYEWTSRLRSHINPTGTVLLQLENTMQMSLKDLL

Activity change, inactive:
O=S(=O)(c1ccc2c(c1)C(=NNc1ccccc1)c1cc(S(=O)(=O)N3CCOCC3)ccc1-2)N1CCOCC1 13.8%
CCOc1ccc2c(c1)c(=O)c(S(=O)(=O)c1ccc(C)cc1)cn2Cc1ccccc1Cl -3.76%
OCC(O)C1OC(Nc2ccc(Cl)cc2)C(O)C1O (stereo not drawn) -3.1%
C(=C\c1ccc2ccccc2n1)/c1ccc2c(c1)OCO2 22.9%
CCOC(=O)c1ccc(NC(=O)c2ccccc2)cc1 5.58% [at 23.6 µM]
NC(=O)NN=C1c2cc(S(=O)(=O)N3CCOCC3)ccc2-c2ccc(S(=O)(=O)N3CCOCC3)cc21 8.14%
O=C(Nc1ccccc1)C1CCN(S(=O)(=O)c2ccccc2)CC1 11.6%
O=C(CSc1ncc(C(F)(F)F)cc1Cl)N1CCN(S(=O)(=O)c2ccccc2)CC1 3.43%
O=S(=O)(c1ccccc1)N1CCNCC1 12.7%
CC/C(=N\NC(=O)c1c(C)nc2ccccn12)c1ccc(Cl)cc1 -11.9%
COc1ccc(-n2cc(CNCCc3ncc(C)[nH]3)c(-c3ccccc3Cl)n2)cc1 -2.96%
Cc1noc(C)c1S(=O)(=O)N(CC(=O)N1CCc2ccccc21)c1ccc(C(C)C)cc1 2.56%
O=C(Cn1c(=O)n(Cc2ccccc2)c(=O)c2sc3ccccc3c21)Nc1ccccc1 -5.67%
CCn1c2ccccc2c2nnc(NN)nc21 -2.78%
O=C(Nc1ccc(OCC(=O)N2CCN(S(=O)(=O)c3ccccc3)CC2)cc1)c1ccco1 2.43%
Brc1ccc(C=Nc2ccc(Nc3ccccc3)cc2)s1 -2.92%
Cn1cnc2c(NCc3ccccc3)nc(NCCO)nc21 4.37%
O=c1[nH]c(CN2CCN(c3ccccc3O)CC2)nc2ccccc12 9.3%
